Measured values published in PubChem BioAssay (NCATS).
Where “and” joins values, the source holds several entries; their conditions need not be identical. Identical values can stand only once. Results filed as inconclusive are left out. Calls of active or inactive are those of the source. Unless noted, calls come from the whole dose curve; as a rule, active = well fitted inhibition curve with a large enough effect; inconclusive = small, poorly fitted or top-dose-only effect; inactive = flat fitted curve, though single readings scatter. Bridge positions count the residues as written; N and C are the ends. Square brackets hold non-standard residues; d marks the D form. Peptide text beside a SMILES is read from it. * marks the point of attachment. Octanoyl(6-Me) = CCC(C)CCCCC(=O)*; Dab = NCC[CH](N)C(=O)O

Columns and labels:
[1] = molecular target: Ubiquitin carboxyl-terminal hydrolase 1 (Homo sapiens) (UniProt O94782); test: Inhibitors of USP1/UAF1: Pilot qHTS (AID 504865); note: nearly all actives have a fitted effect of over 35% in size; note: potency is the fitted concentration of half-maximal effect
Procedure, shortened: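 USP1/UAF1 complex (1nM) preincubated with compound 15 min at room temperature, then Ub-Rho substrate (150nM final) added. Fluorescence read kinetically at 480/540 nm, 6 reads every 60 seconds. Buffer: 50mM HEPES pH 7.8, 0.5mM EDTA, 0.1 mg/ml BSA, 1mM TCEP, 0.01% Tween-20.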

[2] = test system: AS120; test: qHTS profiling for inhibitors of Plasmodium falciparum proliferation (AID 504749); note: nearly all actives have a fitted effect of over 60% in size; note: potency is the fitted concentration of half-maximal effect; details: P. falciparum in erythrocytes, SYBR Green DNA, 72 h; series mostly up to 28.7 µM
Procedure, shortened: (§1)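 Three-day growth assay of blood-stage parasites in erythrocytes (0.3% parasitemia, 2.5% hematocrit) at 37 C, 5% CO2, quantified by SYBR Green DNA staining after overnight detergent lysis.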

[3] = test system: C2A; test: as above; details: P. falciparum in erythrocytes, SYBR Green DNA, 72 h; series mostly up to 28.7 µM
Procedure, shortened: as §1

[4] = test system: CP191; test: as above; details: P. falciparum in erythrocytes, SYBR Green DNA, 72 h; series mostly up to 28.7 µM
Procedure, shortened: as §1

[5] = test system: CP192; test: as above; details: P. falciparum in erythrocytes, SYBR Green DNA, 72 h; series mostly up to 28.7 µM
Procedure, shortened: as §1

[6] = test system: CP237; test: as above; details: P. falciparum in erythrocytes, SYBR Green DNA, 72 h; series mostly up to 28.7 µM
Procedure, shortened: as §1

[7] = test system: CP247; test: as above; details: P. falciparum in erythrocytes, SYBR Green DNA, 72 h; series mostly up to 28.7 µM
Procedure, shortened: as §1

[8] = test system: CP256; test: as above; details: P. falciparum in erythrocytes, SYBR Green DNA, 72 h; series mostly up to 28.7 µM
Procedure, shortened: as §1

[9] = test system: CP260; test: as above; details: P. falciparum in erythrocytes, SYBR Green DNA, 72 h; series mostly up to 28.7 µM
Procedure, shortened: as §1

[10] = test system: CP265; test: as above; details: P. falciparum in erythrocytes, SYBR Green DNA, 72 h; series mostly up to 28.7 µM
Procedure, shortened: as §1

[11] = test system: CP266; test: as above; details: P. falciparum in erythrocytes, SYBR Green DNA, 72 h; series mostly up to 28.7 µM
Procedure, shortened: as §1

[12] = test system: CP269; test: as above; details: P. falciparum in erythrocytes, SYBR Green DNA, 72 h; series mostly up to 28.7 µM
Procedure, shortened: as §1

[13] = test system: CP291; test: as above; details: P. falciparum in erythrocytes, SYBR Green DNA, 72 h; series mostly up to 28.7 µM
Procedure, shortened: as §1

[14] = test system: CP335; test: as above; details: P. falciparum in erythrocytes, SYBR Green DNA, 72 h; series mostly up to 28.7 µM
Procedure, shortened: as §1

[15] = test system: DFO2036; test: as above; details: P. falciparum in erythrocytes, SYBR Green DNA, 72 h; series mostly up to 28.7 µM
Procedure, shortened: as §1

[16] = test system: Dd2; test: as above; details: P. falciparum in erythrocytes, SYBR Green DNA, 72 h; series mostly up to 28.7 µM
Procedure, shortened: as §1

[17] = test system: PC15; test: as above; details: P. falciparum in erythrocytes, SYBR Green DNA, 72 h; series mostly up to 28.7 µM
Procedure, shortened: as §1

[18] = test system: SC27B; test: as above; details: P. falciparum in erythrocytes, SYBR Green DNA, 72 h; series mostly up to 28.7 µM
Procedure, shortened: as §1

[19] = molecular target: Nuclear receptor subfamily 1 group I member 2 (Rattus norvegicus) (UniProt Q9R1A7); test: qHTS assay for small molecule activators of the rat pregnane X receptor (rPXR) signaling pathway (AID 651751; call rule not given here; note: 0% is about no effect); details: rPXR reporter cells, luciferase (One-Glo), 24 h
[20] = molecular target: Tumor necrosis factor (Homo sapiens) (UniProt P01375); test: qHTS assay to identify small molecules that stimulate Tumor Necrosis Factor-alpha (TNF-alpha) secretion (AID 651757; active = well fitted curve in the direction sought with a large enough effect in the signal ratio; the % refers to the signal ratio; note: 0% is about no effect)
Procedure, shortened: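 THP-1 cells were exposed to compounds for 17 hrs at 37 C, after which secreted TNF-alpha was measured by homogeneous HTRF (TR-FRET) using cryptate- and XL665-labeled anti-TNF-alpha antibodies, read after 3 hr at room temperature.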

Nuclear receptor subfamily 1 group I member 2 (Rattus norvegicus), sequence (Q9R1A7 whole entry, looked up): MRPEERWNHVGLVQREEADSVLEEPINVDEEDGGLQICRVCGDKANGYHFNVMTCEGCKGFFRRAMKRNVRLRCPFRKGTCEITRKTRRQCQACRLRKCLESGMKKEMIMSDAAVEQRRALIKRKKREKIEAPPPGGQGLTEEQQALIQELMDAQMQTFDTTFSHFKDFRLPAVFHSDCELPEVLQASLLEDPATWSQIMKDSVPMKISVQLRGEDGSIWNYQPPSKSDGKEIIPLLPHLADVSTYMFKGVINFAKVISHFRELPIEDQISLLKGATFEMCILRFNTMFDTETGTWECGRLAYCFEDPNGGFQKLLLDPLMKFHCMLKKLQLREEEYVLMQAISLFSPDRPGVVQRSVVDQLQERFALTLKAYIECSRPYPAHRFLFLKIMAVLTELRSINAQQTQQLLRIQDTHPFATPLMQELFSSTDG
Ubiquitin carboxyl-terminal hydrolase 1 (Homo sapiens), sequence (O94782 whole entry, looked up): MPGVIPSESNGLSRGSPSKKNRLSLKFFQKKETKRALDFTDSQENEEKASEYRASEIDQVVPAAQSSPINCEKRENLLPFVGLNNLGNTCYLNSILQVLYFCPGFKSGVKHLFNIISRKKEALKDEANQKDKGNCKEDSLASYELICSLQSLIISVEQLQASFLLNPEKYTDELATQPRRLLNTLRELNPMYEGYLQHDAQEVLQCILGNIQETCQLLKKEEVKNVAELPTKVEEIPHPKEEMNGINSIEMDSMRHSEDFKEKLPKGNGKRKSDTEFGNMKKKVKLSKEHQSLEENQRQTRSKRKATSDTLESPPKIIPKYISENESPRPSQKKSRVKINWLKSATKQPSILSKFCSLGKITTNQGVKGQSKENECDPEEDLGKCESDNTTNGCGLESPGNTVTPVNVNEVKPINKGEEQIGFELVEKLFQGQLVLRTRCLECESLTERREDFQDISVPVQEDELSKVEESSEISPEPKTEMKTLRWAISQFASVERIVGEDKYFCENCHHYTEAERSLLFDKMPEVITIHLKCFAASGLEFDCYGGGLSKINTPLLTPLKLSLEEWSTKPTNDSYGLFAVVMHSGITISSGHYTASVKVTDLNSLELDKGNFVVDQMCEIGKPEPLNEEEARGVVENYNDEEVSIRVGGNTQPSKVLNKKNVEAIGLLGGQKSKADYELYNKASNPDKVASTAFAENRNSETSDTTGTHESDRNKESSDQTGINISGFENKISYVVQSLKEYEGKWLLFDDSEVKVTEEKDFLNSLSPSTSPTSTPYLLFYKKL
Tumor necrosis factor (Homo sapiens), sequence (P01375 whole entry, looked up): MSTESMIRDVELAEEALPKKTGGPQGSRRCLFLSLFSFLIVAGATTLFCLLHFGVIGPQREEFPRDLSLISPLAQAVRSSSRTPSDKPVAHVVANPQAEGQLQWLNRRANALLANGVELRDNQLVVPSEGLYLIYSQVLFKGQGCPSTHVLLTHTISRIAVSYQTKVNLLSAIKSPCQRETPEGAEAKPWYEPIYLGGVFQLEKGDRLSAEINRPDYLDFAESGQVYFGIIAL

CC1(C)S[C@@H]2[C@H](NC(=O)COc3ccccc3)C(=O)N2[C@H]1C(=O)O
inactive: Potency [1] | Potency [2] | Potency [3] | Potency [4] | Potency [5] | Potency [6] | Potency [7] | Potency [8] | Potency [9] | Potency [10] | Potency [11] | Potency [12] | Potency [13] | Potency [14] | Potency [15] | Potency [16] | Potency [17] | Potency [18] | max response [19] -0.437%

CCC(C)CCCCC(=O)NC(CCN)C(=O)NC(C(=O)NC(CCN)C(=O)NC1CCNC(=O)C(C(C)O)NC(=O)C(CCN)NC(=O)C(CCN)NC(=O)C(CC(C)C)NC(=O)C(Cc2ccccc2)NC(=O)C(CCN)NC1=O)C(C)O (configuration not stated) ({Octanoyl(6-Me)}-[Dab]T[Dab][Dab][Dab]FL[Dab][Dab]T; lactam 4-C; configuration not given here)
active: Potency [1] 50.1 µM
inactive: Potency [2] | Potency [3] | Potency [4] | Potency [5] | Potency [6] | Potency [7] | Potency [8] | Potency [9] | Potency [11] | Potency [12] | Potency [13] | Potency [14] | Potency [15] | Potency [16] | Potency [17] | Potency [18]

c1ccc2scnc2c1
inactive: outcome [20] | max response [19] -1.2%

CC(C)(CO)C(O)C(=O)NCCCC(=O)O (configuration not stated)
inactive: Potency [1] | Potency [17]
active: Potency [2] 0.0071 µM | Potency [7] 0.0112 µM | Potency [10] 0.0141 µM | Potency [12] 16.9 µM

O=C(O)c1ccccc1C(c1ccc(O)cc1)c1ccc(O)cc1
inactive: outcome [20] | max response [19] 0.601% and -3.77%

Nc1nc(Cl)nc2c1ncn2C1CC(O)C(CO)O1 (configuration not stated)
inactive: Potency [5] | Potency [11] | Potency [12] | Potency [13] | Potency [14]

CO[C@@H]1[C@@H](OC2OC(C)C(OC3CC(C)(O)C(OC(=O)CC(C)C)C(C)O3)C(N(C)C)C2O)[C@@H](CC=O)C[C@@H](C)C(=O)/C=C\C2O[C@H]2C[C@@H](C)OC(=O)C[C@H]1OC(C)=O (some centres not stated)
active: Potency [2] 10 µM | Potency [3] 10 µM | Potency [4] 11.2 µM | Potency [6] 10 µM | Potency [7] 11.2 µM | Potency [8] 5.01 µM | Potency [9] 7.94 µM | Potency [10] 11.2 µM | Potency [12] 4.78 µM | Potency [13] 6.75 µM | Potency [14] 6.75 µM | Potency [15] 10 µM | Potency [16] 0.891 µM | Potency [18] 10 µM
inactive: Potency [1] | Potency [5]
